Source: PubChem BioAssay (several laboratories)
An excerpt weighted towards active compounds, which were near 2.2% of everything screened.
VLA-4 inh – inhibition in a human VLA-4 binding assay | AID 2557 | inhibition, % (about 7 µM as worked out from the volumes in the protocol) | 330,000 compounds, 0.2% hits | VLA-4 expressing cells, ligand binding flow cytometry; in the data active = inhibition above about 50%
Target sequence (P13612 whole entry, looked up): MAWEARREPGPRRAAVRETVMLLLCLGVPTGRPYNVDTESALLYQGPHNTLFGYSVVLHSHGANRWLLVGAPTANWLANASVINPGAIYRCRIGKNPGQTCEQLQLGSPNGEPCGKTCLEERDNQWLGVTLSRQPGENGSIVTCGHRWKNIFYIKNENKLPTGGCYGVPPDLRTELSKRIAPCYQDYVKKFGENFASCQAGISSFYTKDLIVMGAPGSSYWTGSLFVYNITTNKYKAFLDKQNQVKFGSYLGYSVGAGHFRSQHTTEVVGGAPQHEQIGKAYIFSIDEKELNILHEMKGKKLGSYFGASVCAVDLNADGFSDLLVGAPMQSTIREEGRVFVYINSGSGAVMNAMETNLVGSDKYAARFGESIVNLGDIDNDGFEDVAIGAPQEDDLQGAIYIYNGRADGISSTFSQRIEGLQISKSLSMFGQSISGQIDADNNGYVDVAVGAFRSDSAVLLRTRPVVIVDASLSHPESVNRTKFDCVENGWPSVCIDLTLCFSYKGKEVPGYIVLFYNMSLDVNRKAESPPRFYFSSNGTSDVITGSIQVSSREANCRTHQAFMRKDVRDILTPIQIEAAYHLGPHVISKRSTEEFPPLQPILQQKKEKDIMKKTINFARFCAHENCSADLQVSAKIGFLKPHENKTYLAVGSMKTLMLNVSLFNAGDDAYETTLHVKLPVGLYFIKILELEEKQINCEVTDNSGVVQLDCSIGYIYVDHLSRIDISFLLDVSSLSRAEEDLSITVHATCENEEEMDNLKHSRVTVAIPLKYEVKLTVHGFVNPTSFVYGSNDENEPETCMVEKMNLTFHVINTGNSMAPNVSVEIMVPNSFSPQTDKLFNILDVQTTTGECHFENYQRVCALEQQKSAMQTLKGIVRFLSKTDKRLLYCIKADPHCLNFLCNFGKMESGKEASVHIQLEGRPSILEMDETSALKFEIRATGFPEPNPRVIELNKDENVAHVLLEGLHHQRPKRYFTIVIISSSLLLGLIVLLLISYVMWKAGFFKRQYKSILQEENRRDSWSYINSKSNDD
Exocytosis inh – blocks lytic granule exocytosis; TALL-104 LAMP-1 surface exposure, flow cytometry; cells stimulated with thapsigargin and PMA; inhibition, % at 10 µM; 360,000 compounds, 0.66% hits; AID 651702;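 active = inhibition above about 55%, limit read from the data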
JMJD2C inh – human JMJD2C demethylase inhibition. GST-JMJD2C(1-420) H3K9me3 demethylation, DELFIA europium. inhibition, % at 2.35 µM. 330,000 compounds, 0.069% hits;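 active = more than half of a compound's replicate wells show inhibition beyond 50%, single wells judged on their own value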;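 also: signal counts dimethyl H3K9 product captured on neutravidin plate; 0% = median of DMSO wells and 100% = 0.3 times that DMSO median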
V-ATPase pHluor – regulators of yeast V-ATPase proton transport; S. cerevisiae, pHLuorin cytosolic pH fluorescence; response, % at 10 µM; 350,000 compounds, 0.37% hits; in the data active = response mostly above about 7.3%, no sharp cut-off; inactive = mostly below about 5.4%; also: actives read high
MEX-5 binding – C. elegans MEX-5 TCR-2 RNA binding activity. activity score (negative = inhibition of binding), % at 10 µM. MEX-5/FITC-TCR2 RNA binding, fluorescence polarization; stronger effect = lower value. Q9XUB2. 300,000 compounds, 0.38% hits. AID 1832;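 active = inhibition past about -25% in most replicates, and total fluorescence under double the plate's negative control median, limit read from the data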;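 also: 0% = DMSO and -100% = 5 µM competing unlabeled TCR2 RNA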
HTR2A ag – activates the mouse 5-HT2A serotonin receptor; AID 624169; CHO-K1 mHTR2A beta-arrestin complementation, luminescence; percent of 30 µM serotonin response; P35363; 360,000 compounds, 0.66% hits; activation, % at 7.6 µM;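 active = activation above a run cutoff, the mean activation of all tested compounds plus 3 SD, cut at about 14% in these data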;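 also: 0% = plate median of compound wells and 100% = 30 µM serotonin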
V-ATPase pH SP – yeast V-ATPase proton transport regulation; shares compounds with V-ATPase pHluor; S. cerevisiae pHLuorin cytosolic pH; response, % at 10 µM; 980 compounds, 2% hits; in the data active = response above about 24%;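 also: plate controls were vehicle wells for no effect and positive control wells for full effect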
* = called active by the depositor; nt = no result shown.

SMILES | VLA-4 inh | Exocytosis inh | JMJD2C inh | V-ATPase pHluor | MEX-5 binding | HTR2A ag | V-ATPase pH SP
Cc1ccc(C(=O)CCC(=O)NC2=NCCS2)cc1 | 8.6 | 8.3 | nt | 1.9 | nt | -7.9 | -1.8
CC1CN(CC(O)COc2ccc(C(C)C)cc2)CC(C)O1 (stereo not given) | 8.7 | -0.9 | 0.7 | 8.8* | -2.4 | 0.5 | 0.2
Nc1ccc(S(=O)(=O)c2ccc(N)nc2)cc1 | nt | -6.8 | nt | nt | nt | -1.8 | nt
O=C(Nc1ccc(Oc2ccccc2)nc1)C1CCN(Cc2ccco2)CC1 | -3.0 | 2.2 | 9.4 | 8.7* | -1.4 | -0.1 | 1.4
O=C(Nc1ccc(Cl)cn1)C1CCN(c2ncnc3c2nc2n3CCCCC2)CC1 | -0.6 | -4.3 | -5.4 | -1.9 | 2.1 | -1.2 | nt
O=C(Nc1cccc(S(=O)(=O)N2CCOCC2)c1)C(c1ccccc1)N1CCCCC1 (stereo not given) | 6.1 | 40.3 | -24.3 | 1.4 | -0.2 | -2.4 | nt
CC(NC(=O)c1ccc(F)cc1)C(=O)NC1=NCCS1 (stereo not given) | -10.5 | -1.2 | 9.3 | -4.0 | 0.8 | 3.0 | -1.6
CC(C)c1ccc(NC2CCCN(C(=O)c3ccoc3)C2)cc1 (stereo not given) | 6.0 | -0.8 | 7.1 | -2.3 | -1.2 | 2.6 | nt
COc1ccccc1CNC(=O)C1CCN(S(=O)(=O)N2CCCCC2)CC1 | 8.4 | -7.0 | 6.1 | 0.7 | -1.6 | 3.9 | nt
COc1ccc(NC(=O)c2cccc3c2C(=O)N(C2CCCCC2)C3)cc1 | -3.3 | 10.3 | 0.0 | 0.4 | 0.4 | 2.4 | nt
CCc1ccccc1OCC(=O)Nc1cccc(S(=O)(=O)NC2=NCCC2)c1 | -20.6 | 1.8 | nt | 9.5* | nt | -8.5 | 0.9
N#Cc1ccc(C(=O)NCC2CCCCC2)cc1 | 0.2 | -15.9 | -5.1 | -2.5 | 2.2 | -3.3 | nt
C[C@@H]1NC(=O)N[C@@H]1CCCCCC(=O)O | -46.0 | -2.3 | -13.9 | 0.6 | -3.7 | 0.9 | nt
CC1CCCC(NCC(=O)Nc2ccc(C(N)=O)cc2)C1C (stereo not given) | 0.8 | 1.1 | -16.7 | -1.4 | -0.8 | -0.1 | nt
CCOC(=O)Cc1nc2ccccc2[nH]1 | -3.2 | -2.8 | 7.2 | 2.9 | -2.1 | 5.7 | -5.0
O=[N+]([O-])c1c(NCc2ccccc2)cc(N2CCc3ccccc3C2)c2nonc12 | -4.6 | -2.5 | 6.5 | 5.8* | -0.2 | 5.4 | 2.1
Cc1ccc(/C=N/NC(=O)c2ccccc2OCc2ccc(F)cc2)o1 | -4.2 | -6.2 | -26.4 | -4.1 | 0.3 | -1.1 | nt
CC1CCc2c(sc(NC(=O)Cn3nc(C(F)(F)F)c4c3CCCCC4)c2C#N)C1 (stereo not given) | -5.8 | 0.0 | 4.1 | -0.5 | 0.9 | -0.9 | nt
Cc1ccc(Nc2nnc(C)c3ccccc23)c(C)c1 | 0.4 | 1.7 | 4.5 | 12.4* | 0.1 | 7.0 | 9.1
Cc1ccsc1-c1nc(CN(C)C(C2CC2)C2CC2)c(C)o1 | 7.0 | 1.4 | 3.5 | 18.1* | 0.2 | -0.7 | 0.5
Cc1c2cc[n+](CCN3CCCCC3)cc2c(C)c2c1[nH]c1ccc(O)cc12 | nt | 5.3 | nt | -0.8 | nt | -1.2 | nt
COCCCn1c2nc3ccccc3nc2c2c(=O)n(Cc3ccc(Cl)cc3)cnc21 | 2.5 | 1.1 | -5.0 | -3.9 | -2.8 | 0.0 | nt
O=C(CCCC(=O)c1ccc(F)cc1)c1ccc(F)cc1 | 6.2 | -3.6 | -4.2 | 7.6 | -2.2 | -7.5 | 1.1
Cc1ccc(S(=O)(=O)O/N=C2\CCCc3ccccc32)cc1 | -37.5 | 0.6 | -1.7 | 12.4* | -0.2 | 9.9 | -1.5
O=C1CN(C(=O)CSc2nc3ccccc3c(=O)n2CC2CCCO2)c2ccccc2N1 (stereo not given) | 5.1 | 4.6 | 2.8 | 10.8* | 0.8 | 1.3 | -1.2
SMILES | VLA-4 inh | Exocytosis inh | JMJD2C inh | V-ATPase pHluor | MEX-5 binding | HTR2A ag | V-ATPase pH SP
Cc1cc2c(cc(C(=O)N3CCC(C(=O)N4CCCC4)CC3)n2Cc2c(F)cccc2Cl)o1 | -4.4 | -2.1 | -4.7 | 10.1* | 0.6 | -0.8 | 2.3
CCN(C(=O)COC(=O)c1cc(-c2ccccc2)nc2ccc(Br)cc12)C1CCS(=O)(=O)C1 (stereo not given) | -3.3 | -2.6 | -1.0 | 10.0* | 0.4 | 4.5 | -1.0
Cc1ccc(NC(=O)CSc2nnc(Cc3ccccc3)c(=O)[nH]2)c(C)c1 | -9.4 | -2.1 | 8.2 | 10.6* | -1.1 | -8.5 | -1.5
COc1ccc(/C=C/C(=O)c2ccc(O)cc2)cc1 | 23.6 | -3.7 | 10.8 | 9.3* | -0.3 | 2.5 | 5.0
O=C(CCOc1ccccc1F)N1CCN(c2ccccc2O)CC1 | -1.0 | -1.9 | 1.2 | -0.8 | 2.3 | -0.3 | nt
CC(Oc1ccccc1)C(=O)NC1=NCCS1 (stereo not given) | 5.3 | -0.7 | 15.9 | 7.3* | 0.2 | 9.7 | -2.3
Cc1noc(C)c1C(=O)OCC(=O)Nc1ncc(Cl)c(C)c1Cl | 1.9 | 2.4 | -0.8 | 10.9* | nt | 6.7 | 0.8
COc1ccc(NS(=O)(=O)CC(C)C)c(OC)c1 | -7.8 | -1.4 | -4.9 | 11.3* | 2.9 | 1.8 | 0.2
O=c1ccc(OCCOc2ccccc2)nn1-c1ccccc1 | 7.5 | -3.8 | 4.8 | 14.7* | -4.0 | -1.7 | 6.5
O=C(CC1C(=O)NCCN1Cc1ccccn1)NCCc1ccccc1F (stereo not given) | -5.0 | 3.2 | -3.3 | -0.8 | -1.3 | -2.1 | nt
CCOC(=O)c1c(C)nc2ccccc2c1C | -3.5 | 1.8 | -15.5 | -2.6 | 1.6 | 1.2 | 1.3
CC(C)NC(=O)N(C)C[C@H]1Oc2ccc(NC(=O)Nc3ccc(C(F)(F)F)cc3)cc2C(=O)N([C@H](C)CO)C[C@@H]1C | 8.3 | -9.9 | 33.9 | 1.4 | nt | 1.3 | nt
C=CCNC(=O)CSc1ncc2c(n1)-c1c(csc1SC)CC2 | -4.7 | -0.1 | 5.0 | 1.1 | 0.8 | 0.2 | nt
Cc1ncsc1CCOC(=O)c1ccc([N+](=O)[O-])cc1 | -6.8 | -1.1 | 0.5 | 45.1* | -1.5 | -0.3 | -1.1
Cn1nc(NC(=O)C(C)(C)C)c2c(F)cccc21 | 1.9 | 4.8 | 35.1 | 11.9* | 0.5 | 2.2 | 1.2
COc1cccc(NC(=S)NN=C2CCCCCC2)c1 | nt | -4.6 | 14.4 | 1.3 | 0.3 | 2.8 | nt
CC(O)[C@H]1CNCCN1CC1(c2ccccc2)CC1 (stereo not given in full) | -5.2 | -3.4 | 6.4 | 1.6 | -1.7 | -1.9 | nt
O=S(=O)(O)c1cc(O)ccc1O | 10.5 | 1.6 | 1.5 | 15.1* | nt | -3.3 | -2.4
COc1ccc(OC)c(NC(=O)NCc2ccc(F)cc2)c1 | -1.0 | 2.1 | -3.1 | -0.9 | 3.3 | -9.0 | nt
Cc1cccc(/C(N)=N/OC(=O)Cc2cccs2)c1 | -1.6 | -1.7 | 11.3 | 8.5* | 1.4 | -2.6 | -0.4
O=C1C2C3C=CC(CC3)C2C(=O)N1/N=C/c1c(O)ccc2ccccc12 (stereo not given) | 3.5 | 0.5 | 6.7 | 7.5* | -3.6 | 4.9 | -0.9
CC1=C(C)CC(C(=O)NCc2ccccc2F)C(C(=O)O)C1 (stereo not given) | 16.0 | -7.6 | -1.0 | -1.0 | -2.1 | -2.5 | nt
Cc1c(NC2=C(Cl)C(=O)N(c3ccccc3)C2=O)c(=O)n(-c2ccccc2)n1C | 9.3 | 2.1 | 1.4 | -2.6 | -3.6 | 2.7 | nt
C=CCn1c(-c2cccnc2Cl)nc2ccccc21 | 10.7 | -2.4 | -4.8 | 0.0 | -0.4 | -4.5 | nt
Cc1cc(NC(=O)CSc2nc(=O)n3cc(Cl)ccc3n2)no1 | -7.2 | 15.6 | 51.0 | 4.0 | -11.2 | 6.9 | nt
